According to PubChem BioAssay AID1963316 (National Center for Advancing Translational Sciences (NCATS), 2024):
Results filed as inconclusive are left out. Values without a mark were called inactive. Calls of active or inactive are those of the source. Calls come from the whole dose curve.

molecular target: Tyrosine-protein kinase ABL1 (Homo sapiens) (UniProt P00519); assay: ABL1 kinase (ABL1-N-HiBiT) SDR gain of signal screen - plus ATP; conditions: purified ABL1-N-HiBiT enzyme, HiBiT luminescence with 50 uM ATP, 30 min; series mostly up to 57.5 µM; signal gain, positive = increase: at the top concentration
Sequence (P00519 whole entry, looked up): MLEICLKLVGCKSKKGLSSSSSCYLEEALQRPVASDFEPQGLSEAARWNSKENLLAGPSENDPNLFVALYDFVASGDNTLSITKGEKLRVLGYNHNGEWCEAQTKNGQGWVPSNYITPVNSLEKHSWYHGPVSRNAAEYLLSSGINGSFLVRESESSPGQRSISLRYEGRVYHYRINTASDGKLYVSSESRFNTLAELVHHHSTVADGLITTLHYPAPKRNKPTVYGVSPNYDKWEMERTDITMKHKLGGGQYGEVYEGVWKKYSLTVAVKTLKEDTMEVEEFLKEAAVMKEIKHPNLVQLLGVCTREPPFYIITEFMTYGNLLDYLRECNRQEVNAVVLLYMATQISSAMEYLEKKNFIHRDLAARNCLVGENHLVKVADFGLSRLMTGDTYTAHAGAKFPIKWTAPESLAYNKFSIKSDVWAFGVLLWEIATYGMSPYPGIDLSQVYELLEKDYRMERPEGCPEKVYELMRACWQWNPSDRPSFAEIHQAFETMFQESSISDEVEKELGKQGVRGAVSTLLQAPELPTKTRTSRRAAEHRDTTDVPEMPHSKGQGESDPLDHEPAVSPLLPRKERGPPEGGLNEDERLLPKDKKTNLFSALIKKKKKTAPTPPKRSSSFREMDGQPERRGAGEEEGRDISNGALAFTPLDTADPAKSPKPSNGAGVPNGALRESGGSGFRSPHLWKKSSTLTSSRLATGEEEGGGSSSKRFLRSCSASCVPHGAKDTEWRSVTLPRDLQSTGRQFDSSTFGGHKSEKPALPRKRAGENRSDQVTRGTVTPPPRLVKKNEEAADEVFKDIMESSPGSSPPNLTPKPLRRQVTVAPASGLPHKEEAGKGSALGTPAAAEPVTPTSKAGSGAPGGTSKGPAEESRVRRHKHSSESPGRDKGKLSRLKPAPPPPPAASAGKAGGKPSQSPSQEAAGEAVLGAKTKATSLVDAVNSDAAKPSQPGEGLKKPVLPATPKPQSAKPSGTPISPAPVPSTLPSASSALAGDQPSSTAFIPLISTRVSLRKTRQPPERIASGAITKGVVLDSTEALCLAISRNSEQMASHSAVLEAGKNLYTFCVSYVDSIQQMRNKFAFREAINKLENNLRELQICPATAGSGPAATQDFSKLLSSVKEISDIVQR
Description: National Center for Advancing Translational Sciences (NCATS),
National Institute of Health (NIH), Maryland
Discovery and optimization of novel protein-binding ligands underlies many of the methods and applications of biology, drug discovery, clinical diagnostics, and environmental toxicology. Assays for detecting the interaction of, for example, a molecule with a macromolecular target also referred to here as the target of interest (TOI) is dependent on a compatible output technology. Depending on the nature and knowledge surrounding the TOI, whether a receptor, enzyme, regulatory subunit or scaffold, or a sequence-defined nucleic acid folded into a complex tertiary structure, assay strategies can vary widely.
Here we exploit ligand-biased changes in the structural dynamics of the target protein to control reporter alpha complementation allowing a non-competitive, non-functional, non-separation measure of ligand-target interaction.
Secondly, we show the specificity and sensitivity of the SDR for the Abelson tyrosine kinase (ABL1) compared to the serine/threonine protein kinase A, using an enriched chemical library of 128 compounds selected, in part, for activity annotated with ABL1 kinase activity using the Pharos database (3).
(1) A. S. Dixon et al., NanoLuc Complementation Reporter Optimized for Accurate Measurement of Protein Interactions in Cells. ACS Chem Biol 11, 400-408 (2016).
Chemistry & Biology, 19, 1060 - 1072 (2012).
(3) K. J. Kelleher et al., Pharos 2023: an integrated resource for the understudied human proteome. Nucleic Acids Res 51, D1405-D1416 (2023).
PROTOCOL TABLE (as described by Inglese J, Shamu CE and Guy RK. 2007)
SEQUENCE No. (e.g., 1, 2, 3, etc.); […] (e.g., C. elegans, Compounds, Incubation, Read, etc.); VALUE and DESCRIPTION.
1. Reagent. Dispense 4 uL ABL1-N-HiBiT enzyme per well at a final enzyme concentration of 10 nM in buffer with 50 uM ATP (SDR assay) into columns 2-48 of four replicate Greiner 1536-well white, solid bottom high base, medium plates per assay. Dispense respective buffer without enzyme at 4 uL/well in column 1 of assay plates using BioRaptr 2.
2. Compounds. Library compounds added at 23 nL/well by pin transfer. DMSO neutral control and imatinib positive control added at 25 nL/well, transfer by Mosquito dispenser.
3. Incubation. Incubate enzyme and compounds at room temperature for 30 min, protected from light.
4. Reagent. (SDR assay) Add 3 uL/well of Nano-Glo HiBiT reagent (Promega) to assay plates with ATP.
5. Incubation. (SDR assay) Incubate enzyme solution and HiBiT reagent at room temperature for 10 min, protect from light.
6. Detector. (SDR assay) Luminescence measured using CCD-based camera (ViewLux) with settings as follows: Exposure, 1 sec; Gain, High; Speed, Slow; Binning, 2X.
Inglese J, Shamu CE and Guy RK, Reporting data from high throughput screening of small molecule libraries, Nature Chemical Biology, 2007, 3(8): 438-441. doi.org/10.1038/nchembio0807-438.

Point of comparison: Cc1ccc(C(=O)Nc2ccc(Oc3cc4cnn(C)c4cc3-c3cn[nH]c3)c(F)c2)c(=O)n1-c1ccc(F)cc1, “signal gain, positive = increase” value 3.16%. Against it:
- Cc1cccc(C)c1-n1c(=O)c2cnc(Nc3ccc(N4CCN(C)CC4)cc3)nc2n2c3ccccc3nc12 — lower, 1.71%
- Cc1cc(Nc2ncc3cc(-c4c(Cl)cccc4Cl)c(=O)n(C)c3n2)ccc1F — lower, 2.99%
- O=C1CCC(N2C(=O)c3ccccc3C2=O)C(=O)N1 (stereo not given) — lower, -4.35%
- O=c1cc(N2CCOCC2)nc2c3ccccc3ccn12 — higher, 8.04%
- CCn1nc(C2CCN(C(=O)CCO)CC2)nc1-c1cnc(N)c(-c2nnc(C(C)(C)C)o2)n1 — higher, 5.36%
- C=CC(=O)N1CCC[C@@H](n2nc(-c3cccc(C(=O)Nc4ccc(C(C)C)c(C)c4)c3)c3c(N)ncnc32)C1 — higher, 9.15%
- CNC(=O)c1ccccc1Nc1nc(Nc2ccc(N3CCOCC3)cc2OC)ncc1Cl — higher, 8.36%
- COc1ccc(CNC(=O)Nc2ncc([N+](=O)[O-])s2)cc1 — lower, -6.68%
- Cc1cc(Nc2ncc3c(n2)N(C)C(=O)N(c2cc(NC(=O)c4cccc(C(F)(F)F)c4)ccc2C)C3)n(C)n1 — higher, 16.5%
- FC(F)(F)c1ccc(/C=C/c2nc(COc3ccc(CCCCn4ccnn4)cc3)co2)cc1 — lower, 1.31%
- CCN(CC)CCOc1ccc(Nc2ncc3cc(-c4c(Cl)cccc4Cl)c(=O)n(C)c3n2)cc1 — higher, 4.63%
- Cn1ncc(NC(=O)c2nc(-c3c(F)cccc3F)sc2N)c1N1CC[C@@H](N)[C@H](F)CC1 — lower, 1.32%
- Cc1sc2c(c1C)C(c1ccc(Cl)cc1)=N[C@@H](CC(=O)Nc1ccc(OCCOCCOCCOCCNc3cccc4c3C(=O)N(C3CCC(=O)NC3=O)C4=O)cc1)c1nnc(C)n1-2 (stereo not given in full) — lower, -1.19%
- COc1cc(N2CCN(C)CC2)ccc1Nc1nc(N)c(C(=O)c2c(Cl)cccc2Cl)s1 — lower, -8.77%
- C=CC(=O)N1CCC(Oc2cc3c(Nc4ccc(Cl)c(Cl)c4F)ncnc3cc2OC)CC1 — higher, 5.97%
- Cc1ccc(NC(=O)N2CCN(c3nc(N)nc4sc(-c5cccnc5)nc34)CC2)cc1 — lower, 2.63%
- Cn1sc(=O)n(Cc2ccccc2)c1=O — lower, -6.97%
- CN1CCN(CCCNc2ncc(Cl)c(-c3cc4c(C(=O)NC5CC5)cccc4s3)n2)CC1 — lower, 1.32%
- COc1ccc(S(=O)(=O)N(C(C)=O)c2ccccc2/C=C/c2cc[n+]([O-])cc2)cc1 — lower, -0.277%
- Cc1ccc(NC(=O)c2ccc(CN3CCN(C)CC3)cc2)cc1Nc1nc(-c2cccnc2)cs1 — higher, 8.88%
- CCN1C(=O)CNc2ncc(-c3ccc(-c4ncn[nH]4)nc3C)nc21 — higher, 3.79%
- c1ccc(-c2oc3ncnc(NC[C@@H]4CCCO4)c3c2-c2ccccc2)cc1 — higher, 4.37%
- COc1ccc(-n2c(C)c([N+](=O)[O-])c3ccc(O)cc32)cc1 — lower, -0.535%
- Cc1c(Cl)cccc1S(=O)(=O)Nc1nc(NCCc2ccccc2)nc2c1CN(Cc1ccccc1)CC2 — lower, -8.84%
- Cc1cc(C)c(/C=C2\C(=O)Nc3ccccc32)[nH]1 — lower, -14.8%
- Cc1cc(F)ccc1-c1nc(NC(CO)CO)nc2c1ccc(=O)n2-c1c(F)cccc1F — lower, -1.35%
- O=C(NC1CCNCC1)c1[nH]ncc1NC(=O)c1c(Cl)cccc1Cl — lower, -1.94%
- O=C(Nc1ccc(OC(F)(F)F)cc1)c1sccc1NCc1ccnc2ccccc12 — lower, 1.19%
- CCn1c(=O)c(-c2ccc(Cl)cc2Cl)cc2cnc(Nc3ccc(N4CCNCC4)c(F)c3)nc21 — higher, 10.2%
- CCN1/C(=C\C(C)=O)Sc2ccc(OC)cc21 — lower, -0.996%
- COC(=O)Nc1ccc(-c2nc(N3CCOCC3)c3cnn(C4CCN(C(=O)OC)CC4)c3n2)cc1 — lower, -36.6%
- Cc1[nH]nc2ncc(C(=O)N3CCC[C@H]3c3ccc(Cl)cc3)cc12 — lower, 1.86%

For O=C(O)C1(Cc2cccc(Nc3nccs3)n2)CCC(Oc2cccc(Cl)c2F)CC1 (stereo not given), the Potency was 1.15 µM (active).
With CNS(=O)(=O)c1ccc2c(c1)/C(=C/c1[nH]c3c(c1CCCN1CCN(C)CC1)CCCC3)C(=O)N2 the Potency was 1.77 µM (active).
With COc1cc(N2CCC(N3CCN(C)CC3)CC2)ccc1Nc1ncc(Cl)c(Nc2ccccc2P(C)(C)=O)n1 the Potency was 3.15 µM (active).
For Cc1ccc(C(=O)Nc2ccc(CN3CCN(C)CC3)c(C(F)(F)F)c2)cc1C#Cc1cnc2[nH]ncc2c1, the Potency was 0.0158 µM (active).
For CCOc1ccn(-c2ccc(F)cc2)c(=O)c1C(=O)Nc1ccc(Oc2ccnc(N)c2Cl)c(F)c1, the Potency was 15.4 µM (active).
With Cc1ccc(-n2nc(C(C)(C)C)cc2NC(=O)NCc2cc(F)ccc2Oc2ccc3c(cnn3CCO)c2)cc1 the Potency was 0.375 µM (active).
In the case of COc1ccccc1-c1c[nH]c2ncc(-c3cncc(C(=O)N(C)C)c3)cc12, the Potency is reported as 0.0199 µM (active).
